Most compounds without a hit are left out; they make up all but 21% or so of the library.
ClpP mod = qHTS Assay for Activators of ClpP; purified B. subtilis ClpP, FRET peptide cleavage, 20 min; Potency, µM (top dose mostly 57.5 µM), for the others: at the highest dose activity change, negative = active; hit rate 1.9% among 340,000; AID 651965, 2013; active means well fitted falling curve with a large enough effect; inconclusive means small, poorly fitted or top-dose-only effect; inactive means no such curve, though single readings can be large or run the other way; further: potency means the concentration at half of the fitted maximal effect; the source files actives as falling curves though it sought activators and does not explain the sign; nearly all actives have a fitted effect of over 65% in size
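Buffer: 100 mM Tris/HCl pH8, 100 mM KCl, 0.05% low protease BSA, 2.5% glycerol, 0.01% Tween-20. ClpP 10 microg/mL final; 20 min RT; delta FRET normalized to ADEP and DMSO controls.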
DT40 TDP1 CPT = DT40-hTDP1 cell growth loss with CPT. chicken DT40 Tdp1-/-;hTDP1 cells + 20 nM CPT, ATP luminescence, 48 h. Potency, µM (doses to about 46.2 µM), inactives show at the top dose activity change, negative = growth inhibition, usual class: inhibitors. hit rate 12% among 420,000. AID 686979; further: potency means the concentration at half of the fitted maximal effect; on the % scale 0 is the no-effect control and ±100 the full control effect; nearly all actives have a fitted effect of over 55% in size
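Chicken DT40 Tdp1-/- cells stably complemented with human TDP1 were seeded at 400 cells/well in medium containing 20 nM camptothecin, exposed to pin-transferred compounds, and grown at 37 °C for at least 48 hr. Viability was read as ATP luminescence.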
D3 antag = D3 dopamine receptor (human) antagonism; D3R cells, DiscoveRx beta-arrestin luminescence, antagonist mode; stronger effect = lower value; max response, negative = inhibition, %; hit rate 2.5% among 360,000; AID 652054; in the data active means max response below about -50%; inconclusive means no clear call, values can overlap the other calls; further: on the % scale 0 is the no-effect control and ±100 the full control effect
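Cells plated overnight at 1500 cells/well, then exposed to library compounds with dopamine controls for 90 minutes at 37 degrees C. DiscoveRx reagent added for 30–60 minutes at room temperature; luminescence read, quantitative HTS format.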
IL1B secr inh = inflammasome signaling inhibition, IL-1 beta readout. THP-1 LPS/ATP IL-1B secretion, AlphaLISA, 16 h; stronger effect = lower value. activity change, % at 57.5 µM. hit rate 4.7% among 360,000; in the data active means activity change below about -50%; inconclusive means mostly about -30% to -49%; further: on the % scale 0 is the no-effect control and ±100 the full control effect
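THP-1 cells pretreated 1 hr with compounds (up to 57.5 uM final), then stimulated with LPS (250 ng/mL final) plus ATP (1.25 mM final); secreted IL-1B measured by AlphaLISA after 16 hr, decreased signal indicating inhibition.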
TDP1 cell noCPT = qHTS for Inhibitors of human tyrosyl-DNA phosphodiesterase 1 (TDP1): qHTS in cells in absence of CPT. DT40 Tdp1-/- hTDP1 cells, no CPT, ATP luminescence, 48 h. Potency, µM (titrated, usually from 46.2 µM), for inactives: at the highest dose activity change, negative = growth inhibition, most hits filed as inhibitors. hit rate 15% among 420,000; further: potency means the concentration at half of the fitted maximal effect; on the % scale 0 is the no-effect control and ±100 the full control effect; nearly all actives have a fitted effect of over 55% in size
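DT40 Tdp1-/-;hTDP1 cells, no CPT (DMSO vehicle only), 400 cells/well; compounds pin-transferred; ≥48 hr, 37 °C; CellTiter-Glo 30 min RT dark, luminescence read.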
DRD3 agonist = D3 dopamine receptor (human) agonism; D3R DiscoveRx beta-arrestin cells, luminescence, 90 min; max activation, %; hit rate 0.58% among 410,000; AID 652048; in the data active means max activation above about 30%; further: 0% is about no effect
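Agonist mode: compounds and dopamine controls were applied to plated cells for 90 min at 37 degrees C after an overnight attachment at 1500 cells/well. Luminescent read-out followed 30 - 60 minutes at room temperature with DiscoveRx detection reagent.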
Numbers without * were called inactive; ? = inconclusive; . = not tested or not shown. Unless noted, the call rests on the fitted dose curve; in most records, active means well fitted inhibition curve with a large enough effect; inconclusive means small, poorly fitted or top-dose-only effect; inactive means flat fitted curve, though single readings scatter.

SMILES | ClpP mod | DT40 TDP1 CPT | D3 antag | IL1B secr inh | TDP1 cell noCPT | DRD3 agonist
CC(C)CC(N)c1csc(Nc2ccc(C(=O)NCCCO)cn2)n1 (stereo not drawn) | 4.9% | ? | 46.3 | -12.6 | ? | -2.8
CCCCN(C)C(=O)c1ccc2c(c1)N(CC)C(=O)c1ccccc1S2=O (stereo not drawn) | 0.0% | ? | -0.5 | 9.9 | -19.0% | 5.8
CC[C@@]1(C(=O)OC)N[C@H](CN(C)C(=O)Nc2ccccc2)[C@@H]2C(=O)N(Cc3ccccc3)C(=O)[C@@H]21 | 1.4% | -3.7% | 8.0 | -1.5 | -16.3% | 24.5
CCn1c(/C=N/n2cnnc2)nc2ccccc21 | 28.2µM* | -11.1% | -14.0 | 35.8 | -5.0% | -8.4
CCCCS(=O)(=O)Nc1ccc2ncn(C)c(=O)c2c1 | 31.6µM* | -12.2% | 2.4 | 29.3 | -10.5% | 1.5
O=C(CCl)Nc1cccc(Oc2cnccn2)c1 | 2.8% | 18.4µM* | -24.1 | -87.9* | 9.2µM* | -5.2
CC(C)(C)C(=O)CNS(=O)(=O)c1ccc(S(=O)(=O)NC2CC2)cc1 | 3.4% | -2.0% | -16.7 | -1.7 | 2.0% | -2.0
Cc1nc(CN2CCCCC2)c(O)c(=O)[nH]1 | -1.7% | -9.7% | 0.0 | 0.0 | -13.0% | 4.3
Cc1ccc([N+](=O)[O-])cc1S(=O)(=O)N1CCn2cccc2C1c1ccc(F)c(F)c1 (stereo not drawn) | 0.2% | ? | . | . | ? | -17.5
COc1cccc(-c2nc3c(c(SCC(=O)N4CCOCC4)n2)Cc2c(CO)cnc(C)c2O3)c1 | -0.6% | 20.6µM* | 21.7 | -13.9 | 4.11µM* | 6.3
CCc1c(C)[nH]c2ccc(C)cc2c1=O | -13.0% | ? | 0.9 | 10.1 | ? | 2.2
COC(=O)N1CCC[C@@]2(CCN(c3ccncc3)C2)C1 | . | -21.9% | . | . | -21.0% | .
Cc1[nH]n(-c2ccccc2)c(=O)c1/C=N/n1c(C)nc2ccccc2c1=O | -4.9% | ? | -52.0* | 14.5 | ? | 4.0
O=C(CSc1n[nH]c(-c2ccccn2)n1)Nc1ccccc1F | . | 4.11µM* | -19.4 | 54.3 | 2.91µM* | 2.4
Cc1cc(/C=C(\C#N)C(=O)Nc2ccccc2)c(C)n1-c1ccc2c(c1)OCO2 | -9.4% | ? | 7.5 | ? | 16.4µM* | 5.5
CN(C)c1ccc(/C=C(/NC(=O)c2ccccc2)C(=O)NCCCn2ccnc2)cc1 | 0.3% | 31.8% | -6.9 | -11.2 | -4.1% | 4.6
C/C(=N\Nc1ccc(C(=O)c2c(C)cc3ccccn23)cc1[N+](=O)[O-])c1ccc(O)cc1 | -2.0% | ? | 0.6 | 2.9 | ? | -1.0
O=C(c1ccccc1)N1CCCCC(Sc2nnnn2-c2ccccc2)C1=O (stereo not drawn) | -2.1% | -7.9% | -59.7* | 12.5 | -14.1% | -10.3
FC(F)(F)C(F)(F)C(F)(F)C(F)(F)C(F)(F)C(F)(F)F | . | 2.3% | . | . | 7.0% | 0.1
CC(C(O)C12CC3CC(CC(C3)C1)C2)N1CCCCC1 (stereo not drawn) | -0.9% | -6.2% | -11.7 | 0.0 | ? | -5.4
NC(=S)N=Nc1ccc(NN=C(N)N)cc1 | 1.1% | 1.3µM* | ? | -23.2 | 1.46µM* | -10.0
COc1ccccc1N(C(=O)c1snc(C(N)=O)c1N)C(C(=O)NCCC(C)C)c1ccco1 (stereo not drawn) | 394.7% | ? | -2.8 | -19.4 | -28.6% | 1.3
CC(C)(C)CN1CCN(Cc2c[nH]c3ccccc23)CC1CCO (stereo not drawn) | 0.3% | 8.2µM* | -24.6 | -23.4 | 8.2µM* | -18.9
COc1cc(NC(=O)CCc2c(C)nn(-c3ccc(N4CCCCC4)nn3)c2C)cc(OC)c1OC | -0.4% | 20.6µM* | . | . | ? | 73.3*
COc1ccc(NC2CCN(C3CC(=O)N(c4ccc(F)c(Cl)c4)C3=O)CC2)cc1 (stereo not drawn) | 2.82µM* | ? | 0.0 | -14.8 | ? | 5.9
SMILES | ClpP mod | DT40 TDP1 CPT | D3 antag | IL1B secr inh | TDP1 cell noCPT | DRD3 agonist
CCc1ccc(OCC(=O)NNC(=S)NC(=O)C2CC2)c(Br)c1 | 2.0% | 16.4µM* | 19.8 | 109.6 | 13µM* | 1.9
O=C(c1cnccn1)N1CCC2(CC1)CN(Cc1nccs1)C2 | . | 2.9% | . | . | -18.6% | .
CSc1nc(=O)n(CCC#N)nc1SC | 2.3% | ? | -65.0* | 28.9 | -19.5% | -16.1
C=CCOn1c(=O)c(-c2cccs2)[n+]([O-])c2ccccc21 | -6.3% | 23.1µM* | -27.5 | -3.4 | ? | -6.7
Cc1cccc(N2CC(C)Cn3c2nc2c3c(=O)[nH]c(=O)n2C)c1 (stereo not drawn) | . | ? | -7.5 | 30.6 | -29.0% | -10.0
COCCN(Cc1cc2cc(C)ccc2n2nnnc12)C(=S)Nc1ccc(OC)cc1 | 1.5% | ? | -3.8 | 9.5 | ? | -7.5
COc1cccc(N2C(=O)C(CC(=O)Nc3ccccc3)N(CCc3sccc3C)C2=O)c1 (stereo not drawn) | 0.2% | 18.4µM* | . | . | ? | 5.2
CCn1cc(/C=C/C(=O)Nc2ccn(Cc3c(F)c(F)cc(F)c3F)n2)cn1 | -1.0% | ? | 6.5 | 8.0 | 11.6µM* | 1.2
O=C(CCO)c1ccc(O)cc1 | -4.8% | 2.8% | -21.1 | 3.3 | -0.5% | 14.0
C#CCn1c(=NC(=O)c2ccc(S(=O)(=O)N3CCCc4ccccc43)cc2)sc2cc(S(N)(=O)=O)ccc21 | -9.0% | 13µM* | 0.0 | 15.9 | 14.6µM* | -16.9
CC(C)CC(=O)Nc1ccc(Cl)c(-c2nc3ccccc3[nH]2)c1 | -22.7% | ? | . | . | ? | 0.3
O=C(CCc1ccc(S(=O)(=O)N2CCOCC2)cc1)OCC(=O)c1ccccc1 | . | 8.1% | 3.3 | 5.8 | -1.4% | 1.7
CN(C1=C(NC(=O)c2ccccc2)C(=O)c2ccccc2C1=O)C1CCS(=O)(=O)C1 (stereo not drawn) | -2.8% | 2.59µM* | -53.8* | ? | 2.59µM* | -12.6
Cc1[nH][nH]c(=O)c1[C@@H](c1ccccc1[N+](=O)[O-])C(C#N)C#N | -10.8% | ? | -5.2 | -3.3 | -19.0% | 1.9
CS(=O)(=O)Nc1cccc(NC(=O)C2Cc3c(-c4cccc(C(N)=O)c4)ccnc3O2)c1 (stereo not drawn) | -6.1% | -13.5% | -29.1 | -10.2 | -2.7% | -2.5
COc1ccc(/C=C/C(=O)Nc2nc3n(n2)C(c2ccccc2)C=C(c2ccccc2)N3)cc1 (stereo not drawn) | -2.3% | 7.31µM* | . | . | 5.8µM* | -24.4
Cc1cc(OCCCn2ccnc2)ccc1[N+](=O)[O-] | . | -29.0% | 14.2 | -78.6* | ? | -6.2

Compound activity from PubChem BioAssay.
